The supplement of paper PMC3334620
Whole data set: some 33,000 sequences, median “E-score (-0.5 to 0.5)” near -0.016, cut for the highest 2% near 0.32. What follows is part of a selection rich in the highest values, with near analogues and random picks from the rest.

Molecular target: T1, Stp1 (UniProt B3LFK1)
T1 sequence: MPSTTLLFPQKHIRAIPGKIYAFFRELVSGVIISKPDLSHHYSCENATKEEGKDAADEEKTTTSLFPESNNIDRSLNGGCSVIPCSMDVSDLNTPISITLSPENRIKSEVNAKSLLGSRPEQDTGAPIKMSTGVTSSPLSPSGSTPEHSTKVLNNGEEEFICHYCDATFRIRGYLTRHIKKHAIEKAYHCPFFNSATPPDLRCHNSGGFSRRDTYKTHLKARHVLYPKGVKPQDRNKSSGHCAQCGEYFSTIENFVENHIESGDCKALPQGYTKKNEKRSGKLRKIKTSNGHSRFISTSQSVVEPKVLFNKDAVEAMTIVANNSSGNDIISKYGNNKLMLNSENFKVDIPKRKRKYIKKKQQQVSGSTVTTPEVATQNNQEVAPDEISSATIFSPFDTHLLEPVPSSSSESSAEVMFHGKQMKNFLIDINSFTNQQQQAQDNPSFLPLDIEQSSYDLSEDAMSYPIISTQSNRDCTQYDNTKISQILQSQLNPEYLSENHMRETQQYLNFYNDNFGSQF
Test: PBM E-score (8-mer binding enrichment) (E-score (-0.5 to 0.5)); higher = stronger / more preferred TF binding
Conditions: protein concentration: 200 nM; construct: GST-full length
How it was run: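 Yeast transcription factors, full-length or as DNA-binding domains, were expressed with a GST tag using PURExpress in vitro transcription/translation. At about 100-200 nM they were applied to universal all-10-mer Agilent arrays, double-stranded by primer extension on fresh or once-stripped slides. Fluorescent anti-GST detected bound protein, and masliner normalised the scans. E-scores for ungapped eight-base words, pooled with reverse complements, came from the Universal PBM Analysis Suite.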

Sequence	PBM E-score
GCGCATCC	0.0373
ACACACTG	-0.0947
GAAGGTGA	0.0707
CAGACGGG	-0.242
GATTTAAC	0.148
CGAGCGGA	0.114
ATCGTAGG	-0.121
CCTCCTGC	-0.205
GAGGCGGC	0.374
CGCATTAC	-0.0452
AGGCGGGG	0.023
ACGGATAC	0.249
CGCCGAAG	0.13
AGCGGCCA	-0.114
ATGTCGCA	0.0188
GCGCGGGA	0.163
AGATCAGG	-0.173
CCCAATCA	-0.0533
TACCCTAA	-0.0225
CCCGTGCG	0.332
AGTGGGGC	-0.231
AAACGGAG	0.18
AGCGGAAA	0.0606
ACGGGGGC	-0.325
TCCGCAGA	-0.0849

Sequence	PBM E-score
ATATGCCA	0.153
CATCGCGG	0.0513
CTCACGGA	0.0462
CCCCCTAG	-0.354
AAGCGGGA	-0.095
AGGCGGGA	-0.183
AATCGCCC	0.0762
CCCCGTAA	-0.0389
AGCCATCC	0.0193
CTCAGAAG	-0.0989
CGGCGTAA	0.39
ATGCGCGG	0.307
AGCAAGGC	0.29
CGCAAGTC	-0.309
CAAGAGCC	0.21
ACTTAAAT	0.0505
GCCGCATA	0.457
AGAGCCGG	-0.0632
ACCGCGGG	0.0822
CGACGCCA	0.106
CCTGCGGA	0.0839
AACGCCTC	0.225
AAACGCCG	0.428
AGCCTTGC	0.325
TCCCGCGA	-0.312

Sequence	PBM E-score
AGGCGTAG	-0.0223
CGAACGGA	0.207
ACGCCGGG	-0.0857
CCGAGGCG	0.333
CACGGCCG	0.338
ACCGTGCG	0.371
TAACAGCA	0.174
CCAGGCGG	-0.0554
ACGCGGCA	0.479
ACGGCGAG	0.437
AGGGGCGC	0.232
AATCCTGT	-0.037
CAAGTAAC	0.0497
AATGCACC	-0.0414
ATGAGGAA	-0.0278
CGGCGATA	0.395
AGCCCTGC	0.0478
CAGGGCGC	0.363
AGTAGTGA	-0.0104
ACACCTTA	0.0262
CTCAGGTC	-0.196
CAACGCAC	0.0556
CCTTTTGC	0.214
ATACGGCA	0.483
CGAGAAGC	-0.112

Sequence	PBM E-score
GCAAGGCA	0.38
ATATTAGG	0.0795
GGCGGAAC	0.125
CCCGTGGA	-0.0712
AGGCTTCA	-0.0829
GCCGCCGA	0.316
ACCGGCAC	0.301
ACCTTTCC	-0.194
CCGGCAAG	-0.0231
GAATCTCC	-0.122
TGGTTACA	-0.0623
TGCACTAA	0.109
CCACCCAC	0.0467
CGCGCGCC	0.403
GTCGACTA	0.157
ACAAGGCG	0.38
GTCGGCTA	-0.0709
CCTTACAG	0.0881
ATAATGCC	0.325
CGCTTGGC	0.0526
ATTACGGA	0.0935
GGGCGATA	-0.147
AGCCGTTC	0.424
AGCCGTGA	0.343
AACCAAAG	0.0816

Sequence	PBM E-score
CAGTAGAG	-0.155
CACTCTCG	-0.0668
AGATGCCT	0.107
ACCGTAAC	0.0376
AGTTTTGC	0.203
GTCGGCAC	0.172
AGGGGACA	-0.145
GAGCCGGA	0.0514
CGAGCCGC	0.385
CGGCGCGC	0.475
CCAACAAG	0.00906
TCCGTTCA	0.0192
AGCACTAA	0.132
AGGTGCCC	-0.0256
CATGTGGG	-0.144
CACTGCCG	0.336
CGATAAAC	0.0166
CCTGCGAC	-0.287
CGCGCGTC	0.16
ATGGCACG	0.354
GAATAGTC	-0.205
GCGACTGA	-0.227
GGTGCCGA	0.288
CCTCCAGA	0.0135
CGACAGGC	-0.0711

Sequence	PBM E-score
CGGATAGA	0.228
CGGCGCTA	0.453
ACCTCACC	-0.128
GGGCATAA	0.0801
CATGCAAA	0.112
CATCACTC	-0.0239
CGCGGCCA	0.269
GACACTCC	0.0152
ATGGCAGC	0.00395
ACACGGCG	0.488
CTAGCCGC	0.395
AAGGCCGT	0.358
ACGCGTGC	0.191
CCCCTAAA	-0.228
AACACTCT	0.00778
AGCTGCAC	-0.111
AAGCCGTG	0.419
CAAGCTAC	-0.171
ATACTGGC	-0.284
AATTGCCC	0.0223
GGTGGCAC	0.147
ACTCCAGG	-0.175
CTCAATTC	0.0345
CCCGTCCC	-0.249
GTTCTGTA	0.0215

Sequence	PBM E-score
CGTGCGGA	0.3
CCCGGCAG	-0.227
AGATGCCG	0.397
CCCTTGTA	-0.178
GACGGCCA	-0.0395
ACGCGCTG	0.119
GGTGGTGA	-0.125
CCCAAATA	-0.153
AAAGTTAA	0.102
AGTTTATA	0.153
AAGACGGG	0.0493
AGGCAACG	0.0557
AGACCCTC	-0.313
AGTTGGGA	-0.114
AGTAACGC	0.192
GGCGGGCA	0.0418
CCACGGGG	-0.124
GTGCCTGA	-0.105
AACATAGG	0.0786
AGCGGCTC	0.388
ATGAGTAC	0.0493
AGTCGCCG	0.369
CGCCGTAC	0.487
GCCACGCC	0.267
